Source: PubChem BioAssay
Activity calls are given as the source filed them.

Assay: growth of efflux-deficient E. coli DRC39 – strain DRC39, OD650, 48 h, E. coli filamentation inducers, primary screen (AID 1179);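 note: screen aims at cell division blockers that make cells filament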
Conditions: E. coli DRC39 delta-acrAB growth, higher = more signal, called active from +8 up or from −8 down

z-score, inactive:
CC(C)OC(=O)C=C1C[C@@H](c2ccc(C#N)cc2)O[C@@H](c2ccc(C#N)cc2)O1 -0.182
CO[C@@H]1COC(=O)CC=C[C@@H](C)COC(=O)[C@H](COCc2ccccc2)NC(=O)CC=C[C@H]1C -0.0248
CO[C@@H]1COC(=O)CC=C[C@@H](C)[C@@H]2C=C[C@H](O)[C@@H](COC(=O)CCC[C@H]1C)O2 -0.195
O=C1[C@H]2[C@H]3[C@H](O)[C@H](O)CC(=NO[C@@H]4O[C@H](CO)[C@@H](O)[C@H](O)[C@H]4O)[C@H]3CC[C@H]2C(=O)N1Cc1ccc2c(c1)OCO2 0.385
C=CC[C@@H]1C=C[C@H](ON=Cc2ccc(C(=O)N3[C@H](c4ccc(C)cc4)[C@@H](C)CC[C@H]3C(=O)OC)cc2)[C@@H](CO)O1 0.226
COCCOC(=O)N1C(=O)[C@@]2(c3cc(C#Cc4ccc(OC)cc4)ccc31)[C@H](c1ccc(O)cc1)N1[C@H](c3ccccc3)[C@H](c3ccccc3)OC(=O)[C@H]1[C@@H]2C(N)=O 0.0669
CC(C)(C)N1CC=CC23O[C@@H]4C=CCCOC(=O)C4[C@H]2C(=O)N(CCCCCO)[C@@H]3C1=O (stereo partly specified) 0.762
COCCOC(=O)N1C(=O)[C@@]2(c3cc(C#Cc4ccc(OC)cc4)ccc31)[C@H](C(=O)N1CCN(c3ncccn3)CC1)[C@H]1C(=O)O[C@H](c3ccccc3)[C@H](c3ccccc3)N1[C@@H]2c1ccc(OCCO)cc1 -0.0435
COC(=O)[C@@H]1CC[C@H](C)[C@@H](c2ccc(C)cc2)N1C(=O)c1ccc(C=NOC(C)CN2CCCCc3nc(C)c(C)cc32)cc1 (stereo partly specified) -0.27
CC(C)CON=C1[C@H]2CCn3c(=O)n(-c4ccccc4)c(=O)n3[C@H]2[C@H](O)[C@@H]2O[C@H]12 0.596
COCC(=C=CC[C@@H](O)c1ccccc1OCCO)CCO 1.16
O=C1O[C@@H](c2ccccc2)[C@@H](c2ccccc2)N2[C@@H](c3ccc(OCCO)cc3)[C@]3(C(=O)Nc4ccc(C#CCCO)cc43)[C@@H](C(=O)N3CCCCCCC3)[C@H]12 0.543
C#C[C@@H]1Oc2ccccc2S(=O)(=O)N2CCC[C@H]12 -0.816
CCCC[C@H]1OB(O)C[C@H]2C1=C(C)C[C@H]1C(=O)N(C)C(=O)[C@H]12 0.499
O=C1[C@H]2[C@H]3[C@H](O)[C@H](O)CC(=NOC[C@@H](O)COCc4ccco4)[C@H]3CC[C@H]2C(=O)N1c1cccc(Oc2ccccc2)c1 1.33
CC(C)[C@H](NC(=O)OC(C)(C)C)[C@@H](O)CC(=O)OC(C)(C)C -0.998
CO[C@H]1COC(=O)CC=C[C@H](C)[C@@H](NS(=O)(=O)c2ccc(C)cc2)COC(=O)CC=C[C@@H]1C -1.03
CCOC(=O)CCN1C(=O)[C@H]2[C@H]3[C@H](O)[C@H](O)CC(=O)[C@H]3CC[C@H]2C1=O -1.81
NC(=O)NCC#Cc1ccc2c(c1)[C@]1(C(=O)N2)[C@H](c2ccc(O)cc2)N2[C@H](c3ccccc3)[C@H](c3ccccc3)OC(=O)[C@H]2[C@@H]1C(=O)N1CCCCCCC1 -0.817
CCOC(=O)C[C@H]1[C@H](OC(=O)c2ccc(C(=O)c3ccccc3)cc2)[C@@H](NC(=O)c2ccc(-c3ccccc3)cc2)c2cc(OCCCO)ccc2N1C(=O)c1ccc2ccccc2n1 1.23
O=C1[C@H]2[C@H]3[C@H](O)[C@H](O)CC(=NO[C@@H]4O[C@H](CO)[C@@H](O)[C@H](O)[C@H]4O)[C@@H]3CC[C@H]2C(=O)N1Cc1ccccc1 1.21
CC(C)(C)N1C(=O)[C@H]2[C@H]3[C@H](O)[C@H](O)CC(=NOCc4ccccc4)[C@@H]3CC[C@H]2C1=O -0.0278
C[C@@H](c1ccccc1)N1C(=O)[C@H]2[C@H]3[C@H](O)C=CC(=O)[C@@H]3CC[C@H]2C1=O -0.286
CC(C)(C)N1C(=O)[C@H]2[C@H]3[C@H](O)[C@H](O)CC(=NO[C@@H]4O[C@H](CO)[C@@H](O)[C@H](O)[C@H]4O)[C@@H]3CC[C@H]2C1=O 0.441
CCOC(=O)NN=C1C[C@@H](O)[C@@H](O)[C@@H]2[C@@H]3C(=O)N(C(C)(C)C)C(=O)[C@@H]3CC[C@@H]12 -0.0961
COC(=O)[C@H](C)NC(=O)CCC1CC(OC(=O)NCCc2ccc(F)cc2)CC2(CCCC(COC(=O)NCCc3ccc(Cl)cc3)O2)O1 (stereo partly specified) 0.942
COc1ccccc1CN1C(=O)c2ccccc2[C@@H](C(=O)NCC(F)(F)F)[C@@H]1c1ccc(CO)cc1 1.69
C[C@H]1Cc2c(-c3ccccc3)nc3c(c2CO1)CN(CCOc1ccccc1)CC3 -0.176
COCCCNC(=O)[C@@]1(CCS(=O)(=O)c2ccccc2)N=C(c2ccc(OCCCO)cc2)O[C@H]1c1ccccc1 0.953
O=C1CCCC2OC12C(O)CCc1ccccc1 (stereo unspecified) 0.489
COC(=O)CC=C[C@H](C)[C@@H](OCc1ccccc1Br)C(C)C 0.661
CO[C@H]1COC(=O)[C@@H]2CCCN2C(=O)[C@@H](C)COC(=O)CC=C[C@@H]1C 0.362
CC(C)=CCCC(C)=CCON=C1[C@H]2CCn3c(=O)n(C)c(=O)n3[C@H]2[C@H](O)[C@@H]2O[C@H]12 0.214
CN1C(=O)C2C=CC(C(O)C(c3ccccc3)c3ccccc3)N(NC(=O)OC(C)(C)C)C2C1=O (stereo unspecified) -0.577
CCOC(=O)CCN1C(=O)[C@H]2[C@H]3[C@H](O)[C@H](O)CC(=NNC(=O)OCc4ccc(OC)cc4)[C@@H]3CC[C@H]2C1=O 0.237
CC(CCC(=O)OC[C@H]1O[C@H](C#Cc2ccccc2)C=C[C@@H]1Oc1ccc(C)cc1)=NO[C@@H](C)c1cn([C@H](CO)Cc2ccccc2)nn1 -1.24
